Test results as given in PubChem BioAssay (NCI).
Compounds without any hit were thinned out: in the full panel of roughly 83,000, 20% have a hit.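 The test compound was applied at a single concentration to cells in 96-well plates for 48 hours, and percent growth was recorded.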 Unmarked numbers belong to inactive results. The source made the active and inactive calls. The calls were made as follows: active = growth percent below 10; inactive = the rest.

Columns and labels:
Assay in all cases: NCI-60 one-dose screen, 48 h (100 = growth as untreated, 0 = no growth, -100 = all killed)
Details in all cases: 10 µM unless noted
DU-145 prostate = test system: DU-145 prostate
K-562 leukemia = test system: K-562 leukemia
MDA-MB-231 breast = test system: MDA-MB-231 breast
RXF 393 renal = test system: RXF 393 renal
SF-268 CNS = test system: SF-268 CNS
SF-295 CNS = test system: SF-295 CNS
SF-539 CNS = test system: SF-539 CNS
UACC-257 melanoma = test system: UACC-257 melanoma
M14 melanoma = test system: M14 melanoma
HCT-15 colon = test system: HCT-15 colon
HT29 colon = test system: HT29 colon
SNB-75 CNS = test system: SNB-75 CNS
SNB-19 CNS = test system: SNB-19 CNS
U251 CNS = test system: U251 CNS
PC-3 prostate = test system: PC-3 prostate
SK-MEL-5 melanoma = test system: SK-MEL-5 melanoma
UACC-62 melanoma = test system: UACC-62 melanoma
LOX IMVI melanoma = test system: LOX IMVI melanoma
SK-MEL-28 melanoma = test system: SK-MEL-28 melanoma
MALME-3M melanoma = test system: MALME-3M melanoma

Compound	growth (DU-145 prostate)	growth (K-562 leukemia)	growth (MDA-MB-231 breast)	growth (RXF 393 renal)	growth (SF-268 CNS)	growth (SF-295 CNS)	growth (SF-539 CNS)	growth (UACC-257 melanoma)	growth (M14 melanoma)	growth (HCT-15 colon)	growth (HT29 colon)	growth (SNB-75 CNS)	growth (SNB-19 CNS)	growth (U251 CNS)	growth (PC-3 prostate)	growth (SK-MEL-5 melanoma)	growth (UACC-62 melanoma)	growth (LOX IMVI melanoma)	growth (SK-MEL-28 melanoma)	growth (MALME-3M melanoma)
Cc1cc(-c2ccccc2)cc(C)n1	125%	98%	101%	117%	111%	101%	102%	108%	103%	105%	99%	86.1%	99.4%	103%	96.6%	106%	103%	96.9%	107%	–
O=C1OC(Oc2ccccc2)(c2ccccc2)c2ccccc21 (stereo unspecified)	108%	55.3%	98.3%	120%	95.3%	150%	100%	112%	111%	99.7%	102%	97.2%	115%	91.4%	91.2%	112%	100%	89.2%	127%	–
O=[N+]([O-])c1ccc(N=Nc2c(Cl)cc(O)cc2Cl)cc1	11.1%	1.93% (active)	-35.6% (active)	7.36% (active)	-5.79% (active)	-55.6% (active)	-2.1% (active)	-21.5% (active)	-30% (active)	-25.7% (active)	8.53% (active)	-10.4% (active)	20.1%	10%	8.4% (active)	-58.7% (active)	-44.1% (active)	-12.7% (active)	5.72% (active)	–
CCOC(=O)Nc1ccc2c3c(cccc13)-c1ccccc1-2	66.1%	15.6%	35%	57.9%	52.3%	27.2%	21.9%	59.4%	6.41% (active)	25.2%	5.04% (active)	6.18% (active)	45.1%	34.5%	49.8%	33.6%	30.5%	30.5%	46%	–
Cc1[nH]cnc1/C=C1\SC(N2CCCCC2)=NC1=O	125%	96.8%	96.8%	96.3%	114%	130%	100%	105%	103%	107%	108%	111%	102%	108%	106%	103%	100%	97.7%	119%	–
COc1ccc(-c2ccc(O)c(C(=O)/C=C/c3cc(OC)c(OC)c(OC)c3)c2)cc1	83.7%	56.5%	85.6%	94.5%	79.6%	92.4%	96.8%	86.6%	93.6%	76.6%	75%	96.9%	99.4%	78%	61.8%	71.7%	67.1%	62.5%	104%	–
C1CCC(C(CC2CCCCN2)C2CCCCC2)CC1 (stereo unspecified)	14%	-64.9% (active)	1.11% (active)	–	49.9%	-62.9% (active)	-35.9% (active)	–	-88.2% (active)	25%	-53.8% (active)	7.79% (active)	13.2%	-61.3% (active)	23.9%	-94.3% (active)	-7.18% (active)	-95.5% (active)	-84.8% (active)	-73.2% (active)
Nc1ncnc2c1CN(Cc1ccccc1)CC2	132%	98.1%	104%	122%	105%	105%	99.2%	111%	111%	107%	104%	89%	104%	101%	93.9%	109%	107%	91.4%	109%	–
O=C(Oc1ccccc1)C(Br)C(Br)c1ccccc1 (stereo unspecified)	-38.7% (active)	-44.2% (active)	101%	98.2%	78.7%	130%	110%	93.9%	102%	95.4%	54.5%	110%	104%	75.7%	55.4%	106%	101%	82.2%	111%	–
O=c1c2c(=NCCCN3CCCC3)cc3c(=O)n(CCCN4CCCC4)c(=O)c4c(NCCCN5CCCC5)cc(c(O)n1CCCN1CCCC1)c2c4-3	-16.1% (active)	6.04% (active)	-9.58% (active)	-67.6% (active)	-7.1% (active)	-42.5% (active)	-32.6% (active)	-29.8% (active)	-63.1% (active)	12.9%	-7.75% (active)	-83.1% (active)	7.13% (active)	1.98% (active)	11.7%	-66% (active)	-52.2% (active)	-7.8% (active)	-42.3% (active)	–
Nc1ccc(N=Nc2ccccc2)cc1[N+](=O)[O-]	109%	87.4%	65.8%	104%	85.3%	113%	92.6%	103%	104%	68.8%	92%	73.3%	95.3%	86.7%	83.9%	93.1%	73%	77.9%	119%	–
COc1ccc(N2CCN(CC(=O)N3CCN(c4nnc(-c5ccccc5)c(-c5ccccc5)n4)CC3)CC2)cc1	70.5%	18.7%	72.1%	–	62.6%	39.6%	53.9%	–	64.4%	35.9%	26.1%	70.2%	62.8%	46.7%	22%	13.9%	56.7%	44.6%	71.3%	64.6%
O=C(CN1CCN(c2ccc(Cl)cc2)CC1)N1CCN(c2nnc(-c3ccc(Cl)cc3)c(-c3ccc(Cl)cc3)n2)CC1	87%	33%	95.1%	–	83.4%	82.3%	82.3%	–	74.3%	59%	57.3%	75.6%	78%	74.2%	30.5%	–	69.9%	51.8%	93.6%	114%
Cc1sc2nc3c4ccccc4c(NCCCN(C)C)nn3c(=O)c2c1C	41.5%	-73.8% (active)	-23.6% (active)	–	66.7%	65.6%	29%	–	-95.6% (active)	17.1%	-17.8% (active)	54.3%	81.6%	55.8%	50.9%	9.72% (active)	44.3%	-39% (active)	-87.5% (active)	-42.2% (active)
